Experimental data reported in the supplement of paper PMC3334620.
Over roughly 33,000 sequences, “E-score (-0.5 to 0.5)” has its median near -0.0034; the highest 2% begin near 0.25. The entries come from a sample that favours the highest values as a whole.

Molecular target: T1, Yap3 (UniProt P38749)
T1 sequence: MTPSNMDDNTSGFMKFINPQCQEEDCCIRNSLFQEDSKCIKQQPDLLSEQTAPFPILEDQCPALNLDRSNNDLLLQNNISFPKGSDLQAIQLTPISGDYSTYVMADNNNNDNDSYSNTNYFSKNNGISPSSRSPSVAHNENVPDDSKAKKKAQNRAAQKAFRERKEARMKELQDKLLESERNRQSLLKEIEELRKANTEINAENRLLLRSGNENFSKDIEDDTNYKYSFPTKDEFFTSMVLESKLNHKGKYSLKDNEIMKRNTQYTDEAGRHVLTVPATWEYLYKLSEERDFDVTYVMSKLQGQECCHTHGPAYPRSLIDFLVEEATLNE
Assay: PBM E-score (8-mer binding enrichment) (E-score (-0.5 to 0.5)); higher = stronger / more preferred TF binding
Details: protein concentration: 100 nM; construct: GST-full length
Experimental: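 Universal 'all 10-mer' protein binding microarrays (Agilent AMADID 015681) probed with GST-tagged S. cerevisiae TFs (full-length or DBD) made by in vitro transcription/translation (PURExpress), about 100-200 nM. Bound TF was detected with fluorescent anti-GST. Each ungapped 8-mer (which stands for itself and its reverse complement) is scored by the PBM enrichment score (E-score), a modified Wilcoxon-Mann-Whitney statistic from -0.5 to +0.5, computed with the Universal PBM Analysis Suite. Scale: above 0.35 generally sequence-specific binding.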

Row | Sequence | PBM E-score
1 | TATGCAGA | 0.0525
2 | AAAGACTG | -0.0469
3 | GTAAAGTA | 0.251
4 | ATTACTCA | 0.299
5 | GTTATTTA | 0.165
6 | AATTTCCG | 0.237
7 | ACCCCTCT | -0.251
8 | TAGAGCAA | -0.0378
9 | TAGTATGA | 0.255
10 | GGCAATAA | 0.114
11 | GGTTAATA | 0.0683
12 | CTACAAAA | 0.0817
13 | CTATTCAC | 0.133
14 | TGAGTCAA | 0.0132
15 | GGATCCAA | 0.138
16 | AATATTGC | 0.202
17 | AGGATCAG | -0.151
18 | GTATTAAC | 0.0508
19 | GATTAGTA | 0.218
20 | TGCGTAAA | 0.132
21 | AACGCGAA | 0.298
22 | CCACTTAA | -0.071
23 | CCTTTATA | 0.0052
24 | ACCATAAG | -0.0758
25 | CATCGCAC | -0.0244
26 | CAGTTAGG | 0.149

Row | Sequence | PBM E-score
27 | AACTAACA | 0.211
28 | AATATAAC | 0.247
29 | AACAAAGT | 0.221
30 | AGAGTTAG | -0.0808
31 | GAAATACA | 0.0912
32 | CTATGGAG | -0.0464
33 | GACATTCC | -0.186
34 | CTCGCGAC | 0.068
35 | GTGTGATA | 0.203
36 | GATAGAAA | 0.187
37 | AAATATAC | 0.19
38 | AGTATTAA | 0.186
39 | CTAATACA | 0.25
40 | GTCTTGAA | 0.0256
41 | AACAAATA | 0.25
42 | ATATTTGA | 0.149
43 | TACTAATA | 0.267
44 | TCAAGCAA | -0.15
45 | AGAGATAA | 0.169
46 | CATAATCC | 0.0889
47 | ACGTAAGA | 0.23
48 | AATGCATA | 0.0923
49 | TACGGATA | 0.0129
50 | AATATCAA | 0.244
51 | CAAGCTAA | -0.0766
52 | ACGGTAGA | -0.0586

Row | Sequence | PBM E-score
53 | GCCAAGTA | -0.0708
54 | AAACGGAG | 0.0915
55 | ATTGAAAA | 0.266
56 | TGTCGAAA | -0.0162
57 | ATCGTGGG | 0.11
58 | GAGCGACA | 0.0223
59 | ATTACCAA | 0.271
60 | AATTATCC | 0.133
61 | ATTTGTAC | 0.0689
62 | ACTTATTA | 0.263
63 | AAACATAC | 0.0457
64 | CCAATGAG | -0.0674
65 | AGCCCAGA | -0.0938
66 | AATATGGG | 0.0708
67 | CTTAGTAA | 0.429
68 | TACGAAAA | 0.144
69 | AATGCATG | 0.188
70 | GTTTAAGA | -0.0881
71 | AATTATGG | 0.238
72 | ATTACACA | 0.255
73 | ACGTAACG | 0.208
74 | ATGACAAA | 0.307
75 | CAGGTGCG | 0.015
76 | AATATTCT | 0.133
77 | GATGTCCC | -0.134
78 | AGAGAACA | 0.206

Row | Sequence | PBM E-score
79 | TATATAAA | 0.274
80 | CATTAAGA | 0.0516
81 | ATTTTATA | 0.331
82 | ATGACTAG | 0.07
83 | CATGTAAC | 0.0356
84 | GAAATGAA | 0.289
85 | AAATGATC | -0.129
86 | AGACAATG | 0.0142
87 | CTGAGACA | -0.0945
88 | AACGGAAT | 0.262
89 | CTCAGCGC | -0.114
90 | ATCTCTCA | 0.15
91 | GTACCTAA | -0.0819
92 | AGTGGTTA | 0.142
93 | CCATCGTA | 0.0169
94 | ATTAGACG | 0.104
95 | AAAATATT | 0.318
96 | ACGATTTA | 0.312
97 | ATTATGAA | 0.261
98 | CTTTAATC | 0.152
99 | GATCGACA | -0.00076
100 | CGCTACAC | -0.0665
101 | AACTAGAT | 0.0716
102 | AAAAGTAG | 0.105
103 | GTTAGTCA | 0.33
104 | ACAAAAAA | 0.234

Row | Sequence | PBM E-score
105 | AGGATTAC | 0.125
106 | AGTGCGGC | -0.165
107 | CCCTGGCC | -0.333
108 | GACATACA | 0.256
109 | AAATACAA | 0.197
110 | AGTTGTTA | 0.114
111 | CATGCTTC | -0.024
112 | ACAGCCAT | -0.0294
113 | CGGGCCTA | -0.255
114 | ACGGTTGC | -0.0961
115 | AATGATAG | 0.172
116 | AACAAGGG | -0.0929
117 | CATATATG | 0.126
118 | AATACGTA | 0.296
119 | TAAGACAA | 0.187
120 | CGTTGTGA | -0.0712
121 | AGTTAGTA | 0.195
122 | CATGTTGC | -0.0984
123 | AATAATAT | 0.337
124 | ATCAATAC | 0.11
125 | CCGCTGTA | 0.117
126 | ATCGACTC | -0.161
127 | CGACCCAC | -0.219
128 | ATGCGAAA | 0.13
129 | ATAATTAT | 0.302
130 | ACATGATC | 0.115

Row | Sequence | PBM E-score
131 | AAGATAAG | 0.0204
132 | GTTACGAA | 0.181
133 | CCCAAAGG | -0.2
134 | TAAATATA | 0.297
135 | AAAGTACC | 0.176
136 | GTAAATAA | 0.267
137 | ATTTCATA | 0.239
138 | CATCTACG | -0.0208
139 | CTGTGATA | -0.106
140 | GGTATAAA | 0.239
141 | AGAATGCC | -0.00977
142 | AGCTCTAG | -0.0862
143 | GCAACCCA | -0.11
144 | TACGTAAA | 0.319
145 | AGAGAGGA | -0.261
146 | ACTGCCAG | -0.0114
147 | AATTTCGA | -0.00117
148 | CCAACTCC | 0.117
149 | AACTAATA | 0.342
150 | GTATTACA | 0.291
151 | CAAAGATA | 0.0838
152 | CATTACAA | 0.28
153 | AAGAACAG | 0.0639
154 | AGTACCAA | 0.281
155 | CTATGATA | 0.0744
156 | ATGTAATA | 0.371

Row | Sequence | PBM E-score
157 | CAAGTTCA | -0.00101
158 | AATCCTCC | -0.0151
159 | ACCAAAAC | 0.104
160 | ATATTAAT | 0.351
161 | ATTTGATC | -0.0998
162 | CCATTACG | 0.0884
163 | CTGTTTCA | 0.0525
164 | CATAATTC | 0.23
165 | ACAAAAAC | 0.143
166 | AAAGCTGT | 0.15
167 | CAAGGGAC | -0.0565
168 | CAGGAAGC | 0.00172
169 | GCTCTGTA | -0.055
170 | GAATAAGA | 0.109
171 | CTTGTCCA | -0.0307
172 | CTACTAGC | 0.097
173 | AATTTACA | 0.155
174 | CGCGACAA | 0.272
175 | AAACCCGA | 0.261
176 | TAAGAACA | 0.326
177 | ATTTAGTG | 0.204
